ERK EGF inh: inhibitors of EGF-stimulated ERK signaling pathway; HEK293-V1b, EGF-stimulated phospho-ERK AlphaScreen; Potency, µM (titrated, usually from 11.5 µM), actives largely listed as inhibitors; 130,000 compounds, 0.41% hits; AID 1454; also: nearly all actives have a fitted effect of over 55% in size
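HEK293 cells stably expressing V1b receptor, serum-reduced (1% FBS) overnight, pretreated 30 min with compound, then stimulated 5 min with 25 nM EGF; phospho-ERK detected by AlphaScreen SureFire. AC50 from Hill fits, normalized to DMSO and EGF.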
pERK EGF inh: confirmation of ERK pathway inhibitors under EGF stimulation; AID 1725; 60 compounds, 60% hits; HEK293 EGF-stimulated ERK phosphorylation, AlphaScreen; shares compounds with ERK EGF inh; Potency, µM (highest dose often 57.5 µM), most hits filed as inhibitors
c-Raf inh: c-Raf inhibition, ERK pathway follow-up; c-Raf kinase inhibition, homogeneous biochemical assay; 70 tested, under 10 active; activity change, negative = inhibition, % at 76.9 µM; shares compounds with ERK EGF inh; AID 1728
Target sequence (P04049 whole entry, looked up): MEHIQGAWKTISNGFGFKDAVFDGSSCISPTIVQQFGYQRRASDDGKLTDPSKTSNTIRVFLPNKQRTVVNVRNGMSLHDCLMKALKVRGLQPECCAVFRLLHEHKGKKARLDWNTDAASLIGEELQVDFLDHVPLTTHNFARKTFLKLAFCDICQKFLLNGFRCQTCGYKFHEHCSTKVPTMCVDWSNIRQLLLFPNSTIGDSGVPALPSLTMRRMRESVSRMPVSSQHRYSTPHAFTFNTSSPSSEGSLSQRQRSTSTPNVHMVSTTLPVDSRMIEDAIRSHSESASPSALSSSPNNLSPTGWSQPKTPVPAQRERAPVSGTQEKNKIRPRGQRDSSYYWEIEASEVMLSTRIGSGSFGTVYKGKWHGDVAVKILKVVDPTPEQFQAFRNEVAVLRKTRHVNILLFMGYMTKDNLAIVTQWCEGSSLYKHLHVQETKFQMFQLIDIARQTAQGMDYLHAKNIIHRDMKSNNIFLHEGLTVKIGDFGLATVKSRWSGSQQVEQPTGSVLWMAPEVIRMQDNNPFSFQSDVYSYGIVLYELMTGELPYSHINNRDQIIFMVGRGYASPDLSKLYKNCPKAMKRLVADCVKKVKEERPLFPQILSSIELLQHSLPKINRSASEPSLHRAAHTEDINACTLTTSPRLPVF
MEK1 kinase inh: MEK1 (human) kinase inhibition; shares compounds with ERK EGF inh; homogeneous MEK kinase activity assay, ERK pathway; Potency, µM (highest dose often 76.9 µM), most hits filed as inhibitors; 70 tested, under 10 active; AID 1732
A number is an active result; . = inactive; ? = inconclusive; / = no result shown. The sample as a whole holds a higher share of hits than the screen did. Calls follow the shape of the dose curve; as a rule, active = well fitted curve in the direction sought with a large enough effect; inconclusive = small, poorly fitted or top-dose-only effect, or another doubt; inactive = no such curve, though single readings can be large; an effect the other way counts as inactive or inconclusive.

SMILES	ERK EGF inh	others
c1ccc(Nc2ncnc3sc4c(c23)CCC4)cc1	/	pERK EGF inh=10µM;c-Raf inh=.;MEK1 kinase inh=.
O=C(/C=C/c1ccc(Br)cc1)NC(=S)Nc1ccc(S(=O)(=O)Nc2nccs2)cc1	.
Cc1nc2cc3sc(C)nc3cc2s1	.
C=CCN1C(=O)/C(=C\c2cc(Br)c(OCc3ccccn3)c(OC)c2)SC1=S	.
COc1ccc(C/C(N)=N/OC(=O)c2ccc(Cl)cc2)cc1	.
Cc1c(O)c(=O)ccn1C	.
Oc1ccc(Cc2ccc(Cl)cc2)c(O)c1	.
CN(C)C(CNc1ncnc2sc3c(c12)CCCCC3)c1ccco1 (stereo not given)	.
CCOC(=O)NC(=O)COC(=O)CCCc1nc2ccccc2s1	.
CCn1ncc(/C=N\NC(=O)Cc2ccc([N+](=O)[O-])cc2)c1C	.
CCOC(=O)c1cc(N)cc([N+](=O)[O-])c1	.
COc1ccc(NC(=S)c2ccc(N(C)C)cc2)cc1	.
CCSc1nnc(NC(=O)CSc2nnc(CNC(=O)c3ccc(OC)c(OC)c3)o2)s1	.
Fc1ccc(Nc2ncnc3sc4c(c23)CCC4)cc1	/	pERK EGF inh=10µM;c-Raf inh=?;MEK1 kinase inh=.
N#CC(=C(\N)Sc1ccccc1N)/C(C#N)=C(/N)Sc1ccccc1N	1.4µM	c-Raf inh=.
COc1cccc(/C=N/Nc2ncnc(Cl)c2N)c1O	.
S=C(NCCc1ccccc1)Nc1cccc2cnccc12	.
Cc1cc(F)ccc1S(=O)(=O)Nc1ncnc2sc3c(c12)CCC3	.
CN(C)C(=O)c1ccc(-c2nc(N(C)C)c3ccccc3n2)cc1	.
CCn1c(SCC(=O)N/N=C/c2ccc(C)s2)nc2ccccc21	.
CC(C)CC1NC(=O)C(CCCN)NC(=O)C(C(C)C)NC(=O)C2CCCN2C(=O)C(Cc2ccccc2)NC(=O)C(CC(C)C)NC(=O)C(CCCN)NC(=O)C(C(C)C)NC(=O)C2CCCN2C(=O)C(Cc2ccccc2)NC1=O (stereo not given)	3.5µM
Cc1cc(C)c(Cn2ncn(-c3ccc(Br)cc3)c2=O)c(C)c1	.
Cc1nc2cc(C)c(C)cc2s1	.
O=[N+]([O-])c1cccc(/C=N/Nc2nnc(-c3ccccc3)c(-c3ccccc3)n2)c1	.
c1cncc(CNc2ncnc3sc4c(c23)CCCC4)c1	.
SMILES	ERK EGF inh	others
O=C(Nc1nc(-c2ccccc2)cs1)c1ccc(N2CCOCC2)c([N+](=O)[O-])c1	4µM	pERK EGF inh=10µM;c-Raf inh=?;MEK1 kinase inh=.
CCNc1nc(NCC)n2c(SCC(=O)c3ccccc3F)nnc2n1	.
Cc1sc2ncnc(Nc3ccccc3)c2c1C	/	pERK EGF inh=?;c-Raf inh=.;MEK1 kinase inh=.
COc1ccc(N2C(=O)/C(=C/N(C)C)NC2=S)cc1	.
COc1ccc(NC(=S)NCCCCCC(=O)C[N+](=O)[O-])cc1	.
O=C(Nc1cccc(Cl)c1N1CCCCC1)c1ccc(N2CCOCC2)c([N+](=O)[O-])c1	.
COc1ccc(N=C2C(=Nc3ccc(OC)cc3)N(c3ccc(N(C)C)cc3)C(=S)N2c2ccc(OC)cc2)cc1	/	pERK EGF inh=.;c-Raf inh=.;MEK1 kinase inh=.
C/C(=N\Nc1nnc(-c2ccccc2)c(-c2ccccc2)n1)c1cccc([N+](=O)[O-])c1	?	pERK EGF inh=.;c-Raf inh=.;MEK1 kinase inh=.
S=C(NCCC1=CCCCC1)NCc1ccco1	.
CC(C)(C)C(=O)C[n+]1ccc(C(N)=O)cc1	.
Fc1ccc(-c2c[nH]c(=S)n2Cc2ccccc2)cc1	.
COc1ccc(N2C(=O)CN(Cc3ccc(OC)c(OC)c3)C2=S)cc1	.
Cc1cc(N=Nc2ccc(C)c(N=Nc3cc(C)c(N)cc3N)c2)c(N)cc1N	.
CC(C)Cn1c(N)c(C(=O)COC(=O)C2CC(=O)N(Cc3ccccc3Cl)C2)c(=O)n(C)c1=O (stereo not given)	.
COC1(C)CC2C(CC1OC(=O)c1cc([N+](=O)[O-])cc([N+](=O)[O-])c1)C2(C)C (stereo not given)	25µM
CCNc1nc(NCC)nc(SCC(C)=O)n1	.
COc1ccc(C(=O)N2C(=S)NC(=O)/C2=C\c2ccc(C)cc2)cc1	.
CC(C)=CCC1=C(O)c2ccccc2C(=O)C1=O	.
COC(=O)c1cn(NC(=O)Cc2ccccc2Br)c(=O)c2ccccc12	.
CNC(=O)c1sc(-c2ccccn2)nc1C	.
Fc1ccc(Nc2ncnc3sc4c(c23)CCC4)cc1F	2.5µM	pERK EGF inh=8.9µM;c-Raf inh=?;MEK1 kinase inh=?
Cc1csc(SCC(=O)Nc2ccccc2[N+](=O)[O-])n1	.
Cc1cc(C)nc(Sc2ncnc3sc4c(c23)CCC4)n1	.
O=C1CC(c2ccccc2)CC(O)=C1C=Nc1ccc(Cl)cc1 (stereo not given)	.
COC(=O)c1cc(C(=O)N2CCOCC2)cc([N+](=O)[O-])c1	.
SMILES	ERK EGF inh	others
CCC1=C2CC[C@H]3C(=O)N(C)C(=O)[C@H]3[C@H]2[C@@]2(Cc3ccccc3)C(=NCC3CC3)OC(=O)N2C1=O	.
COc1cccc(/C=N/Nc2cc(-n3nc(C)cc3-c3ccccc3)ncn2)c1O	8.9µM	pERK EGF inh=11µM;c-Raf inh=?;MEK1 kinase inh=.
C=CCN1C(=O)/C(=C/C=C2/N(CC)c3ccc(S(=O)(=O)N(C)C)cc3N2CC)SC1=S	?	pERK EGF inh=?;c-Raf inh=.;MEK1 kinase inh=.
C/C(=N\Nc1cc(C)nc(NCc2ccccc2)n1)c1cccc([N+](=O)[O-])c1	.
COc1ccccc1/C=C1\CCCC2=C1Nc1nnnn1C2c1ccccc1OC (stereo not given)	.
COC(=O)CN1C(=S)N(c2ccc(OC)cc2)C(=O)/C1=C/c1ccc(OC)cc1	.
Cc1nnc(SC(C)C)n(N)c1=O	.
Cc1ccc(-c2csc(NC(=O)c3cc([N+](=O)[O-])ccc3N3CCOCC3)n2)cc1	.
Cc1ccc(N=CC2=C(O)CC(c3cccc(Cl)c3)CC2=O)cc1 (stereo not given)	.
COc1ccc(/C=N/Nc2ncnc3sc4c(c23)CCCC4)cc1OC	.
CCN1C(=O)C(CC(=O)Nc2ccc(C)cc2C)Nc2cc(S(=O)(=O)N(C)C)ccc21 (stereo not given)	.
Cc1ccc(N=CC2=C(O)CC(c3ccccc3Cl)CC2=O)cc1 (stereo not given)	20µM
COc1ccc(N=C2C(=Nc3ccc(OC)cc3)N(c3ccc(OC)cc3)C(=S)N2C(=O)c2ccc(OC)cc2)cc1	?	pERK EGF inh=5.6µM;c-Raf inh=.;MEK1 kinase inh=.
NNS(=O)(=O)c1ccc(Sc2ccccn2)c([N+](=O)[O-])c1	.
Cc1ccccc1-n1nc(C)c(N=O)c1N	.
COc1ccc(N=C2C(=Nc3ccc(OC)cc3)N(c3ccccc3)C(=S)N2C(=O)c2ccc(Cl)cc2)cc1	2.2µM	pERK EGF inh=.;c-Raf inh=.;MEK1 kinase inh=.
Cc1cc2nc3ccc(=[N+](C)C)cc-3sc2cc1N	?	pERK EGF inh=.;c-Raf inh=?;MEK1 kinase inh=?
COc1ccc(C(=O)N2CCC3(CCCN(c4ccc(-c5ccccc5)cc4)C3)CC2)cc1	.
COc1cccc(/C=N/Nc2ncnc3scc(-c4ccccc4)c23)c1O	.
Cc1nc(Nc2cccc(O)c2)c2c3c(sc2n1)CCC3	.
COc1ccc2oc(-c3ccccc3)c(OC)c(=O)c2c1	.
CCOc1ccc(C(=O)CSCC(=O)O)cc1	.
Cc1sc2ncnc(NC(C)C(=O)O)c2c1C (stereo not given)	.
Cc1sc2ncnc(N[C@@H](Cc3c[nH]c4ccccc34)C(=O)O)c2c1C	.
CC(C)(C)c1ccc(NC(=O)c2c(F)cccc2Cl)cc1	.
